# Assay outcomes (PubChem)
# This is a sample that favours compounds with a hit; in the whole collection about 6.1% have one here.
# DRD3 agonist: activates the human D3 dopamine receptor; D3R DiscoveRx beta-arrestin cells, luminescence, 90 min; max activation, %; 410,000 tested, 0.58% active; in the data active = max activation above about 30%; also: 0% is about no effect
# Target sequence (P35462 whole entry, looked up): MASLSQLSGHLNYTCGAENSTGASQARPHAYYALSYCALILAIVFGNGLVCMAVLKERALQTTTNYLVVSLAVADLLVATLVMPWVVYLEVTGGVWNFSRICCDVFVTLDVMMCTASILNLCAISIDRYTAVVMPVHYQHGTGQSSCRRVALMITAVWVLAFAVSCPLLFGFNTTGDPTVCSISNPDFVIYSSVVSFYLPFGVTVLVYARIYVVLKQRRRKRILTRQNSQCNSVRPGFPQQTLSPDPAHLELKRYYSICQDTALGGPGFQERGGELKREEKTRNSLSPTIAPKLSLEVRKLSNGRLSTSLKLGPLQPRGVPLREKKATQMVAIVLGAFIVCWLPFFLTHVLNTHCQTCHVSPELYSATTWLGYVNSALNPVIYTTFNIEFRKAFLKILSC
#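 Agonist mode: compounds and dopamine controls were applied to plated cells for 90 min at 37 degrees C after an overnight attachment at 1500 cells/well. Luminescent read-out followed 30 - 60 minutes at room temperature with DiscoveRx detection reagent.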
# D1 PAM: potentiators of human D1 dopamine receptor | P21728 | HEK293 TREx D1 cells, calcium flux, dopamine EC20 potentiation | potentiation, % at 10 µM | 360,000 tested, 0.036% active | AID 504651; in the data active = potentiation above about 30%; also: 0% is about no effect
# D3 antag: antagonists of human D3 dopamine receptor. D3R cells, DiscoveRx beta-arrestin luminescence, antagonist mode; stronger effect = lower value. max response, negative = inhibition, %. 360,000 tested, 2.5% active. AID 652054; in the data active = max response below about -50%; inconclusive = no clear call, values can overlap the other calls; also: % is scaled to controls: 0 for no effect and ±100 for the full control effect
#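 Cells expressing the human receptor were seeded at 1500 cells/well, incubated overnight at 37 degrees C in 5% CO2, then exposed to library compounds with dopamine controls for 90 minutes at 37 degrees C before luminescent detection.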
# D1 agonist: activates the human D1 dopamine receptor; P21728; HEK293 T-REx D1 cells, calcium flux, agonist mode; activation, % at 2 µM; 360,000 tested, 1% active; AID 504660; in the data active = activation above about 30%; also: 0% is about no effect
#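 Inducible HEK293 T-REx D1 cells, force-coupled to calcium signalling, were plated at 4000 cells/well with tetracycline and held overnight at 30 C. After no-wash calcium dye loading, compound-evoked calcium rise over 180 s flagged agonists.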
# D1 antag: blocks dopamine activation of the human D1 receptor | P21728 | HEK293 TREx D1 cells, calcium flux, dopamine EC80; stronger effect = lower value | activity change, negative = inhibition, % at 10 µM | 360,000 tested, 3.2% active | AID 504652; in the data active = activity change below about -30%; also: % is scaled to controls: 0 for no effect and ±100 for the full control effect
#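 Cells carrying a force-coupled, tetracycline-inducible human D1 receptor report calcium flux. Each well gets a 10 s baseline, compound with 180 s monitoring, then an EC80 dopamine stimulus with a second 180 s kinetic read.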
# * = called active by the depositor; u = inconclusive; x = not tested or not shown.
SMILES,DRD3 agonist,D1 PAM,D3 antag,D1 agonist,D1 antag
COc1ccc(CN2C(=O)C(O)(CC(=O)c3ccc4c(c3)OCO4)c3ccccc32)cc1OC (stereo not given),36*,-1,3,3,-1
CN(C)S(=O)(=O)c1cc(NC(=O)CN2CCN(c3ccccc3F)CC2)ccc1Cl,49*,-12,-7,4,-32*
C/C(=N\NC(=O)c1cccc(S(=O)(=O)Nc2ccccc2Cl)c1)c1ccc(-n2ccnc2)cc1,9,1,-52*,-2,12
CCc1nc2c(OCC(=O)C(C)(C)C)cccn2c1N(C=O)CC(=O)N(C)C,-24,x,-98*,x,x
COc1ccccc1CNC(=O)CN(C)S(=O)(=O)c1ccc2c(c1)c(=O)n(C)c(=O)n2C,0,-1,-2,0,-37*
COc1ccccc1CN1[C@@H](CC(=O)O)c2ccccc2S1(=O)=O,8,x,-54*,x,x
O=C(Nc1ccc(Cl)cc1)c1ccc(OC2CSC2)cc1,2,-2,3,5,-2
Clc1ccc(Nc2c(-c3ccccc3Cl)nc3ccc(Cl)cn23)cc1,2,-2,x,0,-41*
CC(=O)c1cccc(NC(=O)/C(=C/c2ccco2)NC(=O)c2ccco2)c1,7,38*,-4,1,11
COc1ccc(NC(=O)NNC(=O)COc2ccc3cc(Br)ccc3c2)c(OC)c1,1,-1,29,5,-32*
O=C(NC(=S)Nc1ccc(CN2CCOCC2)cc1)c1ccccc1[N+](=O)[O-],-11,-2,-107*,3,10
N#C/C(=C\c1ccc(Sc2nc3ccccc3[nH]2)o1)c1ccccc1,3,-7,17,14,-34*
Cc1ccccc1-c1noc(-c2ccccc2OCC(=O)Nc2cccc([N+](=O)[O-])c2)n1,-4,-3,x,1,1
CC1=NN(c2nc(C)cc(C)n2)C(=O)C1CCC(C)C (stereo not given),-3,-7,-60*,1,-12
CCOC(=O)N1CCC(NC(=O)c2ccc(N3CCC4(CC3)OCCO4)c([N+](=O)[O-])c2)CC1,5,-7,0,3,8
COc1ccccc1NS(=O)(=O)c1cc(C(=O)NCC(c2ccco2)N2CCCCC2)ccc1C (stereo not given),-25,-2,u,-2,2
COc1cc(/C=N/NC(=O)C23CC4CC(CC(C4)C2)C3)cc(Br)c1O,-29,-4,u,1,22
O=C(NCc1ccccc1)c1ccc(N2CCC3(CC2)CC(c2ccccc2)=NO3)c([N+](=O)[O-])c1,9,-8,1,3,-24
N#C/C(N=Nc1ccccc1O)=N\Nc1ccccc1O,11,-6,-2,36*,-59*
c1ccc(CNc2nc(NCc3ccccc3)c3ccccc3n2)cc1,-5,3,-11,38*,-35*
Oc1ccc(Br)cc1CNc1cccc2cccnc12,-10,-30,u,0,-13
CC(C)CCN(C(=O)c1cc(=O)[nH]c2ccccc12)c1c(N)n(Cc2ccccc2)c(=O)[nH]c1=O,-4,x,-16,9,1
COc1cccc(NC(=O)C(Cc2ccccc2)NS(=O)(=O)c2ccc3c(c2)oc(=O)n3C)c1 (stereo not given),-13,-2,x,3,-11
CCOc1ccc(NC(=O)CSc2nnc3scc(-c4ccc(Cl)cc4)n23)cc1,8,-3,x,2,4
CCOC(=O)N1CCN(c2c(N3CCN(c4ccccc4OC)CC3)c(=O)c2=O)CC1,-13,-3,-15,0,-33*
SMILES,DRD3 agonist,D1 PAM,D3 antag,D1 agonist,D1 antag
CCc1ccc(S(=O)(=O)c2cn(Cc3ccccc3)c3cc(N4CCCC4)c(F)cc3c2=O)cc1,9,0,x,-1,3
COc1ccc(N2CCN(CCCn3c(=S)[nH]c4ncccc4c3=O)CC2)cc1,-2,-4,0,-1,-1
CCOC(=O)c1cc(-c2csc(-c3ccc(C(F)(F)F)cc3)n2)on1,11,-9,9,5,-10
CC(C)(C)S(=O)N1Cc2cc(C(=O)NCC(F)(F)F)nc(-c3cccc(-c4cccc(F)c4)c3)c2[C@@H]1CCO (stereo not given in full),12,x,85,x,x
C=CCNCCCOc1ccc(Cl)cc1C(C)(C)C,-18,-2,13,19,4
Cc1cc(C)cc(OCC(=O)N2N=C(C(F)(F)F)CC2(O)C(C)(C)C)c1 (stereo not given),1,-6,12,34*,-12
COc1ccc(C(=O)NCC2COc3ccccc3O2)cc1S(=O)(=O)N1CCOCC1 (stereo not given),3,-4,4,0,-34*
Cn1c(=O)c2sccc2n2c(CCCC(=O)NCc3ccc(F)cc3)nnc12,9,-2,-8,-2,-3
COc1ccc(-c2nc3ccccc3o2)cc1NC(=O)c1ccc(OCC(C)C)cc1,5,-2,x,1,-4
CN(Cc1ccc(Cl)cc1Cl)C(=O)c1cc(=O)c2ccccc2o1,0,1,-17,1,1
CSc1ccc(C2C(C#N)=C(N)Oc3c2ccc(=O)c2c(C)oc(C)c32)cc1 (stereo not given),-13,-1,-51*,28,-13
COc1ccc2ccccc2c1/C=N/NC(=O)c1cccc(Br)c1,-5,-3,-7,2,-7
Cc1c(C(=O)Nc2ccc(S(=O)(=O)N(C)C3CCN(C)CC3)cc2)oc2ccccc12,-20,-6,-19,32*,-30
COC(=O)c1ccc(NC(=O)CSc2nc3ccc(OC)cc3[nH]2)cc1,-15,-4,x,17,-57*
CNc1c(NS(=O)(=O)c2ccc(OC)c(Cl)c2)c(=O)oc2ccccc12,2,-6,6,0,15
CCCOc1ccc(C2c3c(-c4ccccc4O)n[nH]c3C(=O)N2Cc2ccncc2)cc1OCC (stereo not given),-11,3,x,2,-8
Cc1ccc(OCc2cc(=O)n3cc(C)sc3n2)c(NC(=O)c2ccco2)c1,-1,-2,x,0,15
Cc1ccc(CNc2nc3c(S(=O)(=O)c4ccc(C)c(C)c4)nnn3c3ccc(Cl)cc23)cc1,4,-3,x,2,-5
O=C(Nc1ccnc(=O)[nH]1)c1sc2ccccc2c1Cl,-12,-7,8,2,1
C=C1C(=O)O[C@H]2[C@H]1CC/C(C)=C\CC[C@@]1(C)O[C@@H]21,-10,x,x,x,x
Cc1cccc(C)c1NC(=O)C(=O)NCCCN1CCOCC1,5,-6,-8,5,3
CCCCS(=O)(=O)N1CCC(C(=O)NCC2CCCO2)CC1 (stereo not given),-9,-5,-5,1,-13
O=C(COC(=O)c1ccccc1Br)NCCN1C(=O)CSC1=O,0,-1,8,-2,-2
Cc1ccc(NC(=O)N2CCC(NC(=O)c3ccccc3C)CC2)cc1,-4,-2,9,1,14
O=C1N/C(=N/NC(=O)c2cccc3ccccc23)S/C1=C\c1ccccc1OCc1ccccc1,6,-4,-59*,1,-7
CC1CC(C)CN(C(=O)C(C)N2CCN(S(=O)(=O)c3ccc(C(F)(F)F)cc3)CC2)C1 (stereo not given),2,x,8,x,x
Nc1[nH]n2c(=O)c3c(nc2c1N=Nc1ccccc1)CCCC3,-22,4,77,1,-13
